SMILES strings stand for the structures. Screen size: about 2,100 compounds; about 590 (28%) were called active. Another 42% or so got no clear call; they are omitted. The list shows a part of the results. A number with no mark means an inactive call. Calls follow the shape of the dose curve; as a rule, active = well fitted inhibition curve with a large enough effect; inconclusive = small, poorly fitted or top-dose-only effect; inactive = flat fitted curve, though single readings scatter.
Potency is read from the fitted curve at half-maximal effect.

Chain of DNA dC->dU-editing enzyme APOBEC-3F (Homo sapiens) (Q8IUX4 whole entry, looked up): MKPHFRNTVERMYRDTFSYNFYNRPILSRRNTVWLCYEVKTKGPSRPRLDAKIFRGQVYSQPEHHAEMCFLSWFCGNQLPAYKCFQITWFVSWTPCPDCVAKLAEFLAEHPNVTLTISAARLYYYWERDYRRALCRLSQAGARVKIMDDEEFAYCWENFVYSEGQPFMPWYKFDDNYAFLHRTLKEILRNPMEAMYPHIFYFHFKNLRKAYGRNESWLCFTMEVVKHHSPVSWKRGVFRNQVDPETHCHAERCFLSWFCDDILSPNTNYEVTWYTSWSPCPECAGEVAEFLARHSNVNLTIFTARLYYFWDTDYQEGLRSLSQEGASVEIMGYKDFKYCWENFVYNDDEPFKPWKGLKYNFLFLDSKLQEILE

This assay addresses DNA dC->dU-editing enzyme APOBEC-3F (Homo sapiens) (UniProt Q8IUX4). The assay is described as follows: qHTS for inhibitors of Vif-A3F interactions: Cherry picks. Also: nearly all actives have a fitted effect of over 70% in size.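 As to max response: % of control where 0% means no effect; active compounds raise eYFP fluorescence by blocking Vif-driven A3F loss.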 To be noted: HeLa A3F-eYFP + Vif (tagged APOBEC3F with the HIV-1 protein that degrades it), eYFP fluorescence, 24 h. In short, it runs like this: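 Read-out: yellow fluorescence (ex 488 nm, em 500-530 nm) by laser-scanning cytometer after 24 h compound exposure, several concentrations, at 37 deg C. Cells: HeLa line stably co-expressing Vif and C-terminally eYFP-tagged A3F; MG132 served as positive control.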
In the case of `CNC(=S)N/N=C(\C)c1ccc(Cl)s1`, the max response is -3.1%.
The same measure, in the same setting: with `COc1cc(/C=C2\SC(=S)N(NC(=O)c3ccccc3OC)C2=O)ccc1O` the figure was -7.76%; with `CCN(CC)C(=O)Cn1c(=O)n(-c2ccccc2)c(=O)c2c3c(sc21)CCC3`, 1.37%.
On the same count and under the same terms, the same measure for `Cc1c(C(=O)Nc2ccc(C(C)C)cc2)sc2nc3n(c(=O)c12)CCC3`: -1.94%.
Take `CCOc1ccc(NC(=O)/C(C#N)=C/c2ccc(N3CCCC3)c(C)c2)cc1`: the Potency was 1.03 µM (active).
On the same count and under the same terms, the same measure for `COc1ccc(C(=O)c2sc3nc(-c4ccc(C)cc4)cc(C(F)(F)F)c3c2N)cc1`: 8.2 µM (active); for `O=C(Nc1ccc([N+](=O)[O-])cc1)C(Cc1ccccc1)N1C(=O)c2cccc3cccc(c23)C1=O` (configuration not stated): 12.5 µM (active).
With `COc1ccc(NC(=O)c2sc3nc4c(cc3c2N)CN(Cc2ccccc2)CC4)c(OC)c1`, the Potency was 20.6 µM (active).
On the same count and under the same terms, with `Cc1ccc(NC(=O)C(=Cc2ccc(C(=O)O)cc2)C(=O)Nc2ccc(C)cc2C)c(C)c1` the figure was 5.59 µM (active).
Regarding `CCOC(=O)N1CCC(Nc2nc3ccccc3nc2NS(=O)(=O)c2ccc(Cl)cc2)CC1`, the max response is -1.97%.
Turning to `CC(=O)Nc1cccc(-c2ccnc3c2CC(C(=O)Nc2ccc(Cl)cc2)O3)c1` (configuration not stated), the max response was -18.1%.
The same measure, in the same setting: with `O=C(CN1C(=O)CSc2ncccc21)Nc1cccc(Cl)c1` the figure was -15.2%; with `Cc1ccc(CNC(=O)Cn2cc(C(=O)c3ccc(Cl)cc3)c(=O)c3ccc(C)nc32)cc1`, -28.8%.
In the case of `Cc1cccc2cc(C#N)c(SCC(=O)N3CC(=O)Nc4ccccc43)nc12`, the Potency is 4.44 µM (active).
On the same count and under the same terms, the same measure for `O=C(Nc1ccccc1-c1nc2ccccc2[nH]1)c1ccc(N2C(=O)CCC2=O)cc1`: 18.4 µM (active).
As to `Cc1c(Cl)cccc1-c1ccc(/C=C(\C#N)c2nc3ccccc3[nH]2)o1`, the Potency is 20.6 µM (active).
Turning to `COc1ccc(C(=O)N/N=C/c2cc(Br)ccc2O)cc1OC`, the max response is -1.32%.
In the case of `O=c1[nH]cnc2n[nH]nc12`, the Potency was 2.31 µM (active).
Regarding `COc1ccc(N2C(=O)NC3CC2(C)Oc2ccccc23)cc1OC` (configuration not stated), the max response was -29.4%.
Still for that read-out and setting: with `Cc1ccc2nc(-c3ccccn3)c(Nc3ccccc3C)n2c1` the figure was -2.29%; with `CCOc1cc([N+](=O)[O-])cc2c1C(=O)Nc1ccccc1O2`, -12%.
Take `CCCCOc1ccc(-c2cc(C(F)(F)F)c(C#N)c(SCC(=O)O)n2)cc1`: the Potency was 18.4 µM (active).
In the case of `CCN(CC)C(=O)Cn1c(C)c(/C=C/c2cc[n+](C)cc2)c2ccccc21`, the Potency was 11.2 µM (active).
The same measure, in the same setting: with `COC(=O)c1ccc(NC(=O)CC2Nc3cc(C)c(C)cc3NC2=O)cc1` (configuration not stated) the figure was 6.51 µM (active); with `Nc1c(C(=O)N/N=C/c2ccc(F)cc2)oc2nc(-c3ccccc3)cc(-c3ccco3)c12`, 7.9 µM (active).
Take `COc1ccc2nc(NC(=S)NC(=O)c3ccco3)sc2c1`: the max response was -0.262%.
As for `CCOC(=O)c1cc2n(c1/N=C/N(C)C)-c1ccccc1C2=O`, the Potency was 18.4 µM (active).
As to `CN(/N=C/c1ccc(-c2ccc([N+](=O)[O-])cc2)o1)c1ccccc1`, the Potency is 0.731 µM (active).
Same read-out and setting: the same measure for `CC[n+]1ccccc1/C=C/c1ccc(N(C)C)cc1`: 20.6 µM (active).
Turning to `CCc1cc(/C=C/c2ccnc3ccccc23)ccc1N(C)C`, the Potency was 14.6 µM (active).
Take `Cc1ccc(S(=O)(=O)C(C#N)c2nc3ccccc3nc2N2CCCC2)cc1` (configuration not stated): the max response was -28.7%.
The same measure, in the same setting: with `Cc1cccc(OCCOc2ccccc2C=C(C#N)C#N)c1` the figure was -24.6%.
The same measure, in the same setting: the same measure for `COc1cc(-c2nc3ccc(C)cn3c2NCc2ccccc2)ccc1SC1CCCCC1`: -8.35%.
For the compound `CCc1ccc(N=Nc2ccc(O)c3[nH]cnc23)cc1`, the Potency was 13 µM (active).
Take `COC(=O)c1sccc1NC(=S)Nc1cc(C)cc(C)c1`: the max response was -0.135%.
Take `CN(C)c1ccc(/C=C/c2cnnc3ccccc23)cc1`: the Potency is 20.6 µM (active).
Still for that read-out and setting: with `N#C/C(=C/c1ccc(N2CCOCC2)o1)C(=O)NC1CCCCC1` the figure was 16.4 µM (active).
For the compound `Cc1nc(-c2ccc(Cl)cc2)sc1C(=O)NN`, the max response was -25%.
`COc1ccc(C(=O)C[n+]2cc(Br)cc3ccccc32)cc1`: the Potency was 8.2 µM (active).
Regarding `CC12CC3CC(C)(C1)CC(C(=O)NC(=S)N1CCOCC1)(C3)C2`, the max response is 4.69%.
Consider `CCCn1nnc(NC(=S)NC(=O)c2ccccc2OC)n1`, for which the max response is 0.308%.
Turning to `CCCCCCc1cc2cc(-c3nnc(-c4ccccc4O)o3)c(=O)oc2cc1O`, the max response was 6.08%.
The same measure, in the same setting: with `CSc1nsc(/C=C/Nc2ccc(F)cc2)c1C#N` the figure was -9.4%; with `O=C(/C=C/c1ccccc1)Nc1ncn[nH]1`, -21.2%; with `COc1ccc(-c2nc3cnccn3c2NC2CCCCC2)cc1-c1cccc(Cl)c1`, -28.6%.
Regarding `O=Cc1s/c(=N\S(=O)(=O)c2ccccc2)n(CCCCl)c1Cl`, the max response is -29.9%.
Still for that read-out and setting: the same measure for `Nc1ccc2nc(-c3ccccc3)c(-c3ccccc3)nc2c1`: -17.1%.
In the case of `Cc1cc(-n2c(SCC(=O)Nc3ccc(Br)cc3)nc3n[nH]c(C)c3c2=N)ccc1Cl`, the max response was -24.1%.
On to `COc1ccc(NC(=O)CSc2nc3c(oc4ccccc43)c(=O)n2Cc2ccco2)cc1Cl`, for which the Potency is 14.6 µM (active).
As for `c1ccc(N=NC2=NN(c3ccccc3)CS2)cc1`, the max response is 0.337%.
`C/C(=N\NC(=S)NCc1ccccc1)c1cccs1`: the max response is -3.71%.
Same read-out and setting: the same measure for `Cc1cccc(-n2c(N)c(-c3nc4ccccc4n3C)c3nc4ccccc4nc32)c1`: -0.799%; for `CNCC(O)Cn1c2c(c3ccccc31)CCCC2` (configuration not stated): 1.63%.
Regarding `Cc1ccccc1N1C(=O)c2cccc3c(N(C)CCO)ccc(c23)C1=O`, the max response is -29.5%.
Consider `CN(C)c1ccc(/C=C/c2ccnc3cc(Cl)ccc23)cc1`, for which the Potency is 2.91 µM (active).
`O=C1/C(=C/c2ccc(O)cc2)SC(=S)N1Cc1cccnc1`: the max response is -10.2%.
Still for that read-out and setting: with `O=c1[nH]c2ccccc2n2c(C(F)(F)F)nnc12` the figure was -23.2%.

(Values after PubChem BioAssay AID651814 (National Center for Advancing Translational Sciences (NCATS), 2012).)
